Values joined by “and” are separate entries in the source; they are usually repeats but may differ in a detail not shown here. Equal values may be shown once. More than one record can exist for a structure, and the calls need not agree. Active and inactive are the calls of the source. How the source made its calls: active means hit-call score of the fitted dose curve at least 0.9, where 1 is the maximum; inactive means score below 0.9.
Legend:
[1] = target: Hypoxia-inducible factor 1-alpha (Homo sapiens) (UniProt Q16665); experiment: ATG_HIF1a_CIS: Attagene CIS-FACTORIAL HepG2 Assay for human Hypoxia Inducible Factor 1 (HIF1A) (AID 2282951); details: HepG2 Attagene cis-factorial HIF1a reporter transcription; actives raise or lower the signal
Sequence of Hypoxia-inducible factor 1-alpha (Homo sapiens) (Q16665 whole entry, looked up): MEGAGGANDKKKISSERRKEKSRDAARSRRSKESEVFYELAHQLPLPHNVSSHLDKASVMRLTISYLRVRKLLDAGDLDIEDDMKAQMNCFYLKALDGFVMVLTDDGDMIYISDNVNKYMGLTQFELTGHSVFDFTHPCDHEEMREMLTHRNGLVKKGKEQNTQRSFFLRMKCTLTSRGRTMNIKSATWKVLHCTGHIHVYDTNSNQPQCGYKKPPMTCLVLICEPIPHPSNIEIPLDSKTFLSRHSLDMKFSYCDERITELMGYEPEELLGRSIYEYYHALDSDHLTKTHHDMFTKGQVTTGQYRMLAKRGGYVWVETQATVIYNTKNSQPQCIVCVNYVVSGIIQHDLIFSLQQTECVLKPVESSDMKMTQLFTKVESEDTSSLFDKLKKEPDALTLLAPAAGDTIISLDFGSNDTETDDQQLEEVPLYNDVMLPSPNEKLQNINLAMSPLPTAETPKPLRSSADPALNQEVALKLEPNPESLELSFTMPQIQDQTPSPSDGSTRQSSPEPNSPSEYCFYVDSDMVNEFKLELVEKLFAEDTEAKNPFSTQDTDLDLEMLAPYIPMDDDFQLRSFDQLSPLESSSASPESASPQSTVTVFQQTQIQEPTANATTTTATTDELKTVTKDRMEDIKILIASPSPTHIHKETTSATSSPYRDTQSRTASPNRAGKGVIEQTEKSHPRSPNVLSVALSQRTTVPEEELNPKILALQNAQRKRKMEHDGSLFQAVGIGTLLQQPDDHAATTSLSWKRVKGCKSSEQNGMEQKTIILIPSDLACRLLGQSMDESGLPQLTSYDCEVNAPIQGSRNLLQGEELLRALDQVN
In short: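 In this multiplexed cell assay, HepG2 cells bearing transfected cis reporters are dosed for 24 h and reporter mRNA is read by RT-PCR plus capillary electrophoresis; signal increases and decreases are both scored against DMSO.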

[2] = target: Hepatocyte nuclear factor 6 (Homo sapiens) (UniProt Q9UBC0); experiment: ATG_HNF6_CIS: Attagene CIS-FACTORIAL HepG2 Assay for human Hepatocyte Nuclear Factor 6 (HNF6) (AID 2282952); details: HepG2 Attagene cis-factorial HNF6 reporter transcription; actives raise or lower the signal
Sequence of Hepatocyte nuclear factor 6 (Homo sapiens) (Q9UBC0 whole entry, looked up): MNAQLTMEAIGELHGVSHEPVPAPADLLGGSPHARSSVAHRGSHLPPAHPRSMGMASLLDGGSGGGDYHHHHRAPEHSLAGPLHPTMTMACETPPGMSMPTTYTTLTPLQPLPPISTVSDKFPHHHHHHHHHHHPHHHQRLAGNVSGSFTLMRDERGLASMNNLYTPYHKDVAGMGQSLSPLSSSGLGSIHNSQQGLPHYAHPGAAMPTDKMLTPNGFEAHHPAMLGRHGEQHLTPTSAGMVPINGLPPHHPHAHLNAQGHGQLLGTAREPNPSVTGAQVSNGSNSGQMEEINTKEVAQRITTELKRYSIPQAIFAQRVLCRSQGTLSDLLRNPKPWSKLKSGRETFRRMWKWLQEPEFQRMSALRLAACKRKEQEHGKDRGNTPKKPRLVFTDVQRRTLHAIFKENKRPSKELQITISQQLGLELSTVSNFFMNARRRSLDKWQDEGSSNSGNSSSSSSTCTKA
In short: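 Activity values derive from bidirectional fitting against DMSO of reporter mRNA levels, measured by capillary electrophoresis of labelled RT-PCR products from HepG2 cells exposed 24 h.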

[3] = target: Heat shock factor protein 1 (Homo sapiens) (UniProt Q00613); experiment: ATG_HSE_CIS: Attagene CIS-FACTORIAL HepG2 Assay for human Heat Shock Transcription Factor 1 (HSE) (AID 2282953); details: HepG2 HSE cis-reporter, Attagene RNA transcription; actives raise or lower the signal
Sequence of Heat shock factor protein 1 (Homo sapiens) (Q00613 whole entry, looked up): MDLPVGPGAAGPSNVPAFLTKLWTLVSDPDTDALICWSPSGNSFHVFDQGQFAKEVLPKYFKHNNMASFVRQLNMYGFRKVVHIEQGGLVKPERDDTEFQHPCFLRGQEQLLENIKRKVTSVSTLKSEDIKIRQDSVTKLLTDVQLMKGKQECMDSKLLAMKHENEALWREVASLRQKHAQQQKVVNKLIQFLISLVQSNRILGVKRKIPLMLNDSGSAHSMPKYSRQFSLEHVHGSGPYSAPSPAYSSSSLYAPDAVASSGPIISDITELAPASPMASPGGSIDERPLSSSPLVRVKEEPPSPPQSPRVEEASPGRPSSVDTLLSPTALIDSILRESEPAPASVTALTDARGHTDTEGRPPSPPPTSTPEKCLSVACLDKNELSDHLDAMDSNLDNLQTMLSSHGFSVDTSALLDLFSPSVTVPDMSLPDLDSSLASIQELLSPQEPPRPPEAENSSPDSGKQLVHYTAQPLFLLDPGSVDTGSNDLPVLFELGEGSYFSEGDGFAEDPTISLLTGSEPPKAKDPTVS
In short: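 Liver-derived HepG2 cells carry transiently introduced multiple reporter units governed by cis promoters. Reporter RNA measured 24 h post-dose through reverse transcription, PCR amplification, fluorescent labelling and capillary electrophoresis, normalised to DMSO.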

[4] = ATG_MRE_CIS: Attagene CIS-FACTORIAL HepG2 Assay for human Metal Responsive Element (MRE) (AID 2282954); details: HepG2 MRE cis-reporter transcription, Attagene multiplex; actives raise or lower the signal
In short: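 Endogenous MRE-dependent transcription read as reporter mRNA in transiently transfected human HepG2 cells at 24 h. RNA reverse-transcribed, PCR-amplified, labelled and resolved by capillary electrophoresis; gain or loss relative to DMSO.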

[5] = ATG_PBREM_CIS: Attagene CIS-FACTORIAL HepG2 Assay for human Phenobarbital-responsive Enhancer Module (PBREM) (AID 2282955); details: HepG2 PBREM cis-reporter, Attagene multiplexed transcription; actives raise or lower the signal
In short: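 After a 24 h incubation with test chemical, transfected HepG2 cells yield total RNA; reporter-specific RT-PCR products are fluorescently labelled, HpaI-digested and resolved by capillary electrophoresis against ROX size standards.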

[6] = target: Paired box protein Pax-6 (Homo sapiens) (UniProt P26367); experiment: ATG_Pax6_CIS: Attagene CIS-FACTORIAL HepG2 Assay for human Paired Box 6 (PAX6) (AID 2282956); details: HepG2 CIS-FACTORIAL PAX6 reporter transcription, RNA readout; actives raise or lower the signal
Sequence of Paired box protein Pax-6 (Homo sapiens) (P26367 whole entry, looked up): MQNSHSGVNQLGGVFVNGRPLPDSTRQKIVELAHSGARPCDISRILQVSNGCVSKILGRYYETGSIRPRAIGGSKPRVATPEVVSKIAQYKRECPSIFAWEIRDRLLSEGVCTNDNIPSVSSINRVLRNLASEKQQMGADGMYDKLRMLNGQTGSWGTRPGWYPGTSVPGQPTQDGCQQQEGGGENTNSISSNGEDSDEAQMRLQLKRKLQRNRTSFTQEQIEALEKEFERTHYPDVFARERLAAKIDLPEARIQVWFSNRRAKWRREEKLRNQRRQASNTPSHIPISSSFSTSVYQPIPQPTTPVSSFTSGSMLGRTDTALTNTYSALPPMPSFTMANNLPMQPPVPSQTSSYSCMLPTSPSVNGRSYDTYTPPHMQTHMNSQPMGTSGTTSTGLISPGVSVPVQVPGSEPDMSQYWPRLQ
In short: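 Fluorescent RT-PCR products separated by capillary electrophoresis report PAX6-linked promoter mRNA in HepG2 cells 24 h post-dose. Curves fitted bidirectionally, DMSO as negative control.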

[7] = ATG_PXRE_CIS: Attagene CIS-FACTORIAL HepG2 Assay for human Pregnane X Receptor Element (PXRE) (AID 2282957); details: HepG2 Attagene CIS-FACTORIAL PXRE reporter, mRNA; actives raise or lower the signal
In short: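 Fluorescent capillary electrophoresis of amplified reporter cDNA gave the signal, collected 24 h after dosing HepG2 cells that held transfected cis-element reporter constructs.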

[8] = ATG_PPRE_CIS: Attagene CIS-FACTORIAL HepG2 Assay for human Peroxisome Proliferator-activated Response Element (PPRE) (AID 2282958); details: HepG2 PPRE cis-element reporter, Attagene transcription factor profiling; actives raise or lower the signal
In short: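 Multiplexed reporter transcription units under cis-regulatory promoters were transfected into HepG2 cells to capture endogenous factor activity. A 24 h incubation preceded RNA isolation and fluorescent RT-PCR fragment analysis.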

[9] = ATG_Sox_CIS: Attagene CIS-FACTORIAL HepG2 Assay for human SRY-box transcription factor (SOX) (AID 2282960); details: HepG2 Attagene cis-factorial SOX reporter, mRNA; actives raise or lower the signal
In short: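 After 24 h of chemical treatment, transfected HepG2 reporter cells are lysed for total RNA. Transcript levels come from RT-PCR with labelled primer extension and capillary electrophoresis, analysed bidirectionally versus DMSO.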

[10] = ATG_RORE_CIS: Attagene CIS-FACTORIAL HepG2 Assay for human RAR-related Orphan Receptor Element (RORE) (AID 2282959); details: HepG2 Attagene cis-factorial RORE reporter, mRNA; actives raise or lower the signal
In short: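 Fluorescence intensity of reporter-specific cDNA fragments, separated by capillary electrophoresis, gives the signal. Source: HepG2 liver cells transiently transfected with cis-element reporters and exposed 24 h; DMSO-normalized bidirectional fit.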

Measured: AC50

CCOC(=O)/C=C(C)/C=C/C[C@@H](C)CCCC(C)C
inactive: [6] | [8] | [9]
active: [1] 24.4 µM | [2] 176 µM | [3] 62.9 µM | [4] 174 µM | [5] 182 µM | [7] 2.55 µM

CC(=O)C=C(C)C
not listed: [8]
inactive: all other assays above

CCOP(=S)(OCC)SCSP(=S)(OCC)OCC
active: [5] 1.06 µM | [7] 0.192 µM
inactive: all other assays above

CN(CCCC(=O)c1cccnc1)N=O
active: [7] 27.2 µM
inactive: all other assays above

CC(C)(c1ccccc1)c1ccc(O)c(C(C)(C)c2ccccc2)c1
active: [1] 11.1 µM | [3] 17.9 µM | [4] 13.3 µM | [5] 0.42 µM | [6] 12.7 µM | [7] 0.156 µM | [8] 3.04 µM
inactive: [2]

CN(C)N=O
active: [7] 100 µM and 55.8 µM
not listed: [8]
inactive: all other assays above

CC(C)(C)CC(C)(C)c1ccc(O)cc1
inactive: [1] | [2] | [3] | [4] | [10] | [9]
active: [1] 0.932 nM and 20.1 µM | [7] 3.34 µM [middle of 4 runs]

COC(=O)c1sccc1S(=O)(=O)NC(=O)Nc1nc(C)nc(OC)n1
not listed: [9] | [10]
inactive: all other assays above

CC(=O)c1cc(C(C)(C)C)cc2c1CCC2(C)C
active: [3] 64.4 µM | [4] 70.4 µM | [6] 26.9 µM | [7] 5.72 µM | [8] 29.4 µM
inactive: all other assays above

O=C/C=C/c1ccccc1
active: [7] 9.96 µM
not listed: [9] | [10]
inactive: all other assays above

O=C(O)C(F)(F)C(F)(F)C(F)(F)C(F)(F)C(F)(F)C(F)(F)F
inactive: [1] | [2] | [3] | [4] | [5] | [6] | [7] | [8] | [10] | [9]
active: [7] 40.2 µM | [8] 63.7 µM

C[C@@H]1C[C@@H]([C@H](O)CC2CC(=O)NC(=O)C2)C(=O)[C@@H](C)C1
inactive: [1] | [2] | [3] | [4] | [6] | [8] | [10] | [9]
active: [1] 119 nM and 22.9 µM | [3] 2.68 µM and 1.53 µM | [8] 27.5 µM

Nc1cccc2ccccc12
active: [1] 165 µM | [7] 25.7 µM
not listed: [10]
inactive: all other assays above

COc1cc2c(cc1OC)[C@@]13CCN4CC5=CCO[C@H]6CC(=O)N2[C@H]1[C@H]6[C@H]5C[C@H]43
active: [1] 30.3 µM | [7] 36.6 µM
not listed: [8]
inactive: all other assays above

CC(=O)C(Cl)C(=O)N(C)C (stereo not drawn)
active: [4] 100 µM
not listed: [10]
inactive: all other assays above

CCC[CH2][Sn]([Cl])([Cl])[Cl]
inactive: all assays above

CCc1ccccc1N
active: [7] 68.3 µM
not listed: [5]
inactive: all other assays above

CCOP(=S)(OCC)SCCS(=O)(=O)CC
active: [7] 11.5 µM
not listed: [5]
inactive: all other assays above

N#CCc1ccc(Cl)cc1
active: [7] 48.5 µM
not listed: [5] | [9]
inactive: all other assays above

c1cc[c]([Hg][c]2ccccc2)cc1
active: [4] 14.4 µM | [10] 25.6 µM
not listed: [5] | [9]
inactive: all other assays above

CC(C)c1ccc(CO)cc1
not listed: [5]
inactive: all other assays above

Nc1ncc([N+](=O)[O-])s1
not listed: [5]
inactive: all other assays above

CC(C)CCCCCCOC(=O)c1ccccc1C(=O)OCCCCCCC(C)C
active: [7] 1.39 µM
not listed: [8] | [10]
inactive: all other assays above

O=c1[nH]c(=O)[nH]c(=O)[nH]1
not listed: [5]
inactive: all other assays above
